Screening data from PubChem.
RGS16-Gao: regulators of human RGS16-Galphao interaction | AID 1441 | binding response (% of control), % at 10 µM | bead-based flow cytometry RGS16-Galphao binding, fluorescence; actives lie on both sides | 220,000 compounds, 0.38% hits;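 further: Galphao activated by GDP with aluminum fluoride before binding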
Target sequence (O15492 whole entry, looked up): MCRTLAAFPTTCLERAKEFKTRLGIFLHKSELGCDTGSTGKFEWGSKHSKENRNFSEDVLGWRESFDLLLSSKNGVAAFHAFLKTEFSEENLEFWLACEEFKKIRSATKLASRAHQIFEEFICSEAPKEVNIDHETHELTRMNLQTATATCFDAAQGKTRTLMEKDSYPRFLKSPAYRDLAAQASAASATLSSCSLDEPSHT
Target sequence (P09471 whole entry, looked up): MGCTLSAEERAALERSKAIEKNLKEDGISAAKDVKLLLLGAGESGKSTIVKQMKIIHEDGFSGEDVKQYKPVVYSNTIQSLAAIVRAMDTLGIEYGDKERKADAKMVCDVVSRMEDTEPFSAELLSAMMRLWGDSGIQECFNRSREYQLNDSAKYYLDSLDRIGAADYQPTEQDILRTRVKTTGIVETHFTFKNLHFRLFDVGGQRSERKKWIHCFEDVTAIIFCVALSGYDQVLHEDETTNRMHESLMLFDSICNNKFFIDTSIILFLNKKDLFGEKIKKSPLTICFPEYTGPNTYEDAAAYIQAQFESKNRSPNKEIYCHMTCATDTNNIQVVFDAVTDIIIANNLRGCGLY
GSH fluor: GSH bead compound fluorescence profile; GSH beads flow cytometry, compound fluorescence 488/530 nm; stronger effect = higher value; fluorescence (KMESF) at 10 µM; 190,000 compounds, 0.25% hits; in the data active means fluorescence above about 89;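 further: glutathione beads carrying GST-tagged Bcl family fusion proteins plus one bare bead set; values are compound well signal with DMSO vehicle wells as background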
RGS8-Gao reg: regulators of human RGS8-Galphao interaction; P09471; multiplexed bead flow cytometry, RGS8-Galphao binding; actives lie on both sides; response (percent of control binding), % at 10 µM; 220,000 compounds, 0.34% hits; AID 1423; in the data active means response below about 60% or above about 140%; inactive means in between;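 further: Galphao activated as the GDP aluminium fluoride complex binding bead-coupled RGS8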
Target sequence (P09471 whole entry, looked up): as above
RGS4-Gao reg: modulates binding of RGS4 to human Galphao | Multiplexed bead flow cytometry; actives lie on both sides | binding response (% of control), % at 10 µM | 220,000 compounds, 0.33% hits; in the data active means binding response below about 49% or above about 150%; inactive means in between;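 further: fluorescent Galphao activated with aluminum fluoride binding bead-coupled RGS4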
Avidin bead fluor: avidin bead compound fluorescence profile; Avidin beads, compound fluorescence 488/530 nm, flow cytometry; stronger effect = higher value; fluorescence (KMESF) at 10 µM; 220,000 compounds, 0.38% hits; in the data active means fluorescence above about 47
RGS7-Gao reg: regulators of human RGS7-Galphao interaction; Multiplexed bead flow cytometry, RGS7-Galphao binding; actives lie on both sides; binding response (% of control), % at 10 µM; 220,000 compounds, 0.35% hits; in the data active means binding response below about 49% or above about 150%; inconclusive means no clear call, values can overlap the other calls; inactive means in between;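 further: fluorescent Galphao held in activated GDP-AlF4 state binding bead-coupled RGS7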
RGS4-Gao HTS: RGS4-Galphao interaction regulator (human) | multiplexed bead flow cytometry, RGS–Galpha-o binding | RGS4–Galpha-o binding response, % at 10 µM | 1,600 compounds, 99% hits | shares compounds with RGS16-Gao;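 further: fluorescently labeled Galpha-o bound to GDP with aluminium fluoride binding biotinylated RGS beads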
Biotin-avidin: interferes with biotinylated probe binding to avidin beads; shares compounds with RGS16-Gao; streptavidin beads, fluorescein-biotin binding, flow cytometry; inhibition, % at 10 µM; 1,700 tested, under 10 active;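 active means inhibition above 50%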;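 further: median green fluorescence of gated singlet beads compared with DMSO control wells; 0% = DMSO wells and 100% = complete loss of bead fluorescence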
RGS8-Gao single: confirmation of regulators of human RGS8-Galphao interaction; 1,700 compounds, 3% hits; AID 1836; shares compounds with RGS16-Gao; binding response (% of control), % at 10 µM; bead-based flow cytometry RGS8-Galphao binding, fluorescence; actives lie on both sides; in the data active means binding response below about 72% or above about 130%; inactive means in between;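 further: Galphao activated as GDP AlF4 complex before binding bead RGS8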
RGS7-Gao single: RGS7-Galphao interaction regulation, single point confirmation | shares compounds with RGS16-Gao | bead-based flow cytometry RGS7-Galphao binding; actives lie on both sides | response (percent of control binding), % at 10 µM | 1,700 compounds, 7.8% hits; in the data active means response below about 75% or above about 130%; inactive means in between;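 further: fluorescent Galphao activated with GDP and aluminum fluoride binding bead-coupled RGS7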
RGS16-Gao conf: confirmation of regulators of human RGS16-Galphao interaction; shares compounds with RGS16-Gao; bead-based flow cytometry, RGS16-Galphao binding; actives lie on both sides; response (% of control binding), % at 10 µM; 1,700 compounds, 4% hits; in the data active means response below about 74% or above about 130%; inactive means in between;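 further: Galphao activated as the GDP aluminium fluoride complex binding bead-coupled RGS16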
RGS4-Gao confirm: confirmation of regulators of human RGS4-Galphao interaction | shares compounds with RGS16-Gao | RGS4-Galphao binding, multiplexed bead flow cytometry; actives lie on both sides | binding response (% of control), % at 10 µM | 1,700 compounds, 4% hits; in the data active means binding response below about 74% or above about 130%; inactive means in between
RGS19-Gao single: confirmation of regulators of human RGS19-Galphao interaction. shares compounds with RGS16-Gao. bead-based flow cytometry RGS19-Galphao binding; actives lie on both sides. response (percent of control binding), % at 10 µM. 1,700 compounds, 5% hits. AID 1841; in the data active means response below about 50% or above about 160%; inactive means in between;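 further: 100% = no compound control and 0% = blank background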
* = called active by the depositor; i = inactive; u = inconclusive; x = not tested or not shown; [ ] = remark or other dose. Sampled rows, rich in hits. Any-hit rate of the full collection: about 1.2%. Unless noted, how the calls were made is not given here.

SMILES	RGS16-Gao	GSH fluor	RGS8-Gao reg	RGS4-Gao reg	Avidin bead fluor	RGS7-Gao reg	RGS4-Gao HTS	Biotin-avidin	RGS8-Gao single	RGS7-Gao single	RGS16-Gao conf	RGS4-Gao confirm	RGS19-Gao single
CCCC(=O)NC(NC1CCS(=O)(=O)C1)C(Cl)(Cl)Cl (stereo not given)	14.7*	14	34.2*	21.8*	1	11.1*	x	-0.5	100.4	101.5	104.5	101.7	95.6
CCn1c(SCC(=O)N2CCN(c3ccccc3F)CC2)nnc1-c1ccoc1C	97.1	15	96.5	93.7	6	97.2	x	x	x	x	x	x	x
Cc1cc(Cl)ccc1N=c1ssnc1Cl	18.9*	7	77.3	83.4	8	106.5	83.4*	-0.6	87.3	92.6	78.2	96.5	54.8
Cc1ccc(N2C(N)=C(C#N)C(c3cccs3)C3=C2CC(C)(C)CC3=O)cc1 (stereo not given)	197.2*[activator]	5	117.4	197.0*[activator]	36	121.0	x	0.2	106.3	107.7	106.5	104.0	104.6
CCNC(=S)Nc1cc(OCC)c(NC(=O)c2cccs2)cc1OCC	50.2	6	61.5	43.5*	7	36.1*	x	-1.8	101.0	100.2	101.0	100.5	95.4
COc1cc2c3c(c1OC)C1(C=CC(=O)C=C1)CC3N(C(=O)CCC(=O)O)CC2 (stereo not given)	97.5	x	100.8	98.3	7	u	x	x	x	x	x	x	x
COc1ccc(NC(=O)CCCn2c(=O)oc3ccccc32)cc1Cl	8.8*	7	71.3	88.1	7	88.7	88.1*	x	x	x	x	x	x
COCCn1c(Cc2cccn2C)nnc1SCC(=O)NCc1ccc2c(c1)OCO2	106.4	17	100.6	101.8	8	103.6	x	x	x	x	x	x	x
CCNc1ccc(S(=O)(=O)N(C)C)cc1NCC(=O)Nc1ccccc1F	111.7	8	106.7	102.4	13	104.0	x	x	x	x	x	x	x
COc1ccc(/C=N/NC(=O)C2c3ccccc3Oc3ccccc32)c(OC)c1	116.5	18	102.8	99.0	30	99.0	x	x	x	x	x	x	x
Cc1n[nH]c(=S)n1/N=C/c1ccccc1OCc1ccc(Cl)cc1Cl	15.3*	5	68.7	92.0	5	87.9	92.0*	2.0	96.2	104.5	97.5	98.3	97.7
OC[C@@H]1CCCN1Cc1cn(-c2ccccc2)nc1-c1ccc2c(c1)OCO2	96.8	17	102.4	104.2	4	104.1	x	x	x	x	x	x	x
CCC(C)n1ncn(-c2ccc(N3CCN(c4ccc(OC)cc4)CC3)cc2)c1=O (stereo not given)	92.6	15	97.7	97.6	14	98.3	x	x	x	x	x	x	x
CC1CCc2nc(NC(=O)CN3CCN(c4ccccc4)CC3)sc2C1 (stereo not given)	105.2	11	104.0	104.0	17	103.2	x	x	x	x	x	x	x
O=C(O)/C=C/C(=O)N(CC1CCCO1)C1CC(=O)N(c2c(Cl)cccc2Cl)C1=O (stereo not given)	81.4	x	92.9	82.2	7	u	x	x	x	x	x	x	x
Cc1ccc(C)c(Sc2ccc(NC(=O)CCl)cc2)c1	299.1*[activator]	8	135.3	114.8	14	116.3	114.8*	x	x	x	x	x	x
Cc1cc(=O)oc2c(CN(CC(C)C)CC(C)C)c(O)ccc12	249.5	12	143.6*[activator]	119.4	4	115.2	119.4*	i	99.2	102.7	100.5	100.9	98.7
O=C(COC(=O)CCc1nc2ccccc2c(=O)[nH]1)Nc1ccc2c(c1)OCO2	92.8	x	99.0	97.3	6	u	x	x	x	x	x	x	x
CNC(=O)CN(C)S(=O)(=O)c1ccc(OC)c(Cl)c1	17.0*	30	15.7*	25.4*	0	18.5*	x	-0.7	99.4	86.5	99.3	96.8	81.3
O=C(CN1C(=O)NC2(CCCC2)C1=O)N1CCN(C(=O)c2ccco2)CC1	104.2	39	102.2	109.8	31	104.4	x	x	x	x	x	x	x
CCN(CC)C(=O)c1cc([N+](=O)[O-])cc2c1-c1ccc([N+](=O)[O-])cc1C2=C(C#N)C#N	89.0	x	90.5	90.0	6	u	x	x	x	x	x	x	x
Cc1cc2c(cc1C)-c1nnc(-c3ccc4ccccc4n3)n1C(C)(C)C2	94.8	10	94.8	93.3	18	94.1	x	x	x	x	x	x	x
Cc1ccc(OCCN2C(=O)c3ccccc3C2=O)c(C)c1	88.7	51	100.4	90.1	9	92.2	x	x	x	x	x	x	x
CN(c1ccccc1)c1nc2ccsc2c(=O)s1	112.7	32	97.2	126.8	169*	246.9*[activator]	126.8*	-1.7	100.0	101.8	100.5	99.0	98.7
CC(C)(C)c1ccc(-c2nc(-c3ccncc3)no2)cc1	22.9*	20	75.0	81.4	3	89.4	81.4*	x	x	x	x	x	x
SMILES	RGS16-Gao	GSH fluor	RGS8-Gao reg	RGS4-Gao reg	Avidin bead fluor	RGS7-Gao reg	RGS4-Gao HTS	Biotin-avidin	RGS8-Gao single	RGS7-Gao single	RGS16-Gao conf	RGS4-Gao confirm	RGS19-Gao single
Cc1[nH]c2ccccc2c1/C=N/NC(=S)NCc1ccccc1	159.2	17	106.4	159.4*[activator]	34	u	x	0.6	109.8	226.1*[activator]	146.5*[activator]	164.9*[activator]	294.1*[activator]
CCOC(=O)c1cccc(-n2c(C)nc3ccccc3c2=O)c1	72.6	29	90.7	96.5	13	99.7	x	x	x	x	x	x	x
Cc1cccc(-n2c(SCC(=O)NCc3ccc4c(c3)OCO4)nc3ccccc3c2=O)c1	554.6	12	147.9*[activator]	135.0	14	131.1	135.0*	-2.2	100.5	97.3	100.3	97.9	92.2
C=CCc1cccc(/C=N/NC(=O)c2ccccc2Br)c1O	23.5*	15	31.3*	33.6*	2	24.6*	x	-1.2	100.6	95.2	96.8	99.8	82.2
O=C(Cc1n[nH]c(=O)[nH]c1=O)N/N=C/c1ccccc1	102.7	9	104.2	102.6	21	101.7	x	x	x	x	x	x	x
Cc1ccc(C(=O)NCC(=O)OCC(=O)c2ccc3c(c2)NC(=O)CO3)cc1C	95.9	12	100.0	102.0	10	98.5	x	x	x	x	x	x	x
O=C(NC1CCS(=O)(=O)C1)c1cc(-c2ccccc2)nc2ccccc12 (stereo not given)	103.7	17	101.8	97.9	9	u	x	x	x	x	x	x	x
